Results reported in the supplement of paper PMC3334620.
In all, about 33,000 sequences were measured (“E-score (-0.5 to 0.5)”: median about -0.015, highest 2% from about 0.3 on). The sample as a whole holds a higher share of the highest values than the screen did.

What follows are sequences tested against T1, Abf1 (UniProt P14164) (assay: PBM E-score (8-mer binding enrichment) (E-score (-0.5 to 0.5)); higher = stronger / more preferred TF binding). Settings: protein concentration: 200 nM; construct: GST-full length.
T1 sequence: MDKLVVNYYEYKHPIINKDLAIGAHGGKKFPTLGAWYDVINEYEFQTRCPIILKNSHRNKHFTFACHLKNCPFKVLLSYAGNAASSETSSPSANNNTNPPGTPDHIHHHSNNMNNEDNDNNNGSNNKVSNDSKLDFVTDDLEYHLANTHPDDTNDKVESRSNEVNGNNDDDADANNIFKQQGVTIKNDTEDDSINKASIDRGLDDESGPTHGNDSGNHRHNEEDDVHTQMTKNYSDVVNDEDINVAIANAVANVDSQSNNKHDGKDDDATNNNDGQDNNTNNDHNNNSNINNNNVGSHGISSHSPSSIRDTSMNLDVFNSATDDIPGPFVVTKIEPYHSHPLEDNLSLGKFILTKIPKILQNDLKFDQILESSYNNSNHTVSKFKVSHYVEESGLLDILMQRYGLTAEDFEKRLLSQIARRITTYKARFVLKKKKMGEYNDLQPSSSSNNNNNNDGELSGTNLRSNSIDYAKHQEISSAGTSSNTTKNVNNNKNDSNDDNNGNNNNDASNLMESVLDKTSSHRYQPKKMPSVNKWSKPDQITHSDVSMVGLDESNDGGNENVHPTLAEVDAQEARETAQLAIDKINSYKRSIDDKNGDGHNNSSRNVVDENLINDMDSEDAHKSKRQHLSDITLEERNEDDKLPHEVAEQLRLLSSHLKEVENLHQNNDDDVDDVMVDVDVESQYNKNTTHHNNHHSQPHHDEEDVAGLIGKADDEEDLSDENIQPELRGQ
Outline: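 Yeast transcription factors carrying a GST tag, as full-length proteins or DNA-binding domains, were produced by PURExpress in vitro transcription/translation. About 100-200 nM protein was applied to universal all-10-mer Agilent arrays, double-stranded by primer extension on fresh or once-stripped slides. Bound protein was detected with fluorescent anti-GST, and scans were normalised with masliner. The Universal PBM Analysis Suite gave each ungapped eight-base word, pooled with its reverse complement, an E-score, a modified Wilcoxon-Mann-Whitney statistic.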

| Sequence | PBM E-score |
| --- | --- |
| AGAGTGAA | -0.0316 |
| GTGATGAA | 0.207 |
| AAAGAACT | 0.0334 |
| ATGATACC | 0.291 |
| CGGTGACC | 0.0798 |
| ACATATCG | 0.118 |
| CATATCAC | 0.389 |
| GTCGTAGA | 0.278 |
| CGACCTCA | 0.00561 |
| CGTCCTAC | -0.0375 |
| ATGATACA | 0.202 |
| ATATGATG | 0.191 |
| ACTCTGTG | -0.0599 |
| GCGACGAA | 0.313 |
| CAGCGATG | -0.0769 |
| CTAAGTGA | 0.327 |
| CATCATGA | 0.298 |
| CGCCGTTA | 0.14 |
| AATCACTG | 0.204 |
| CTCATCAC | 0.217 |
| GGTTATCA | 0.272 |
| ACGTGCAA | 0.21 |
| CCACGAAC | 0.338 |
| ACCATTTA | 0.0343 |
| TATTAATA | 0.00602 |

| Sequence | PBM E-score |
| --- | --- |
| CGAGGTTA | -0.00406 |
| AAGGACCG | -0.16 |
| GTAGTCAA | 0.106 |
| CCGCACGG | 0.0967 |
| CTTGATCA | 0.183 |
| AGTGACGG | 0.1 |
| GTACGTAA | 0.343 |
| AATTTATC | 0.314 |
| CTTCAGAA | -0.179 |
| ACTGGCCG | -0.142 |
| CTTAGCGA | 0.0369 |
| AACAGTAT | 0.0291 |
| CACGATCC | 0.0482 |
| CACGATTA | 0.247 |
| GATGGGCA | -0.0389 |
| AGCTACCG | -0.0848 |
| AACGTCAT | 0.217 |
| ACATCGTG | 0.185 |
| AAACGATT | 0.292 |
| GGCCCGTA | 0.0104 |
| CCTAAACA | -0.224 |
| CGGCGCCC | -0.143 |
| CCACCTAG | -0.225 |
| GGACGATA | 0.268 |
| CTCGTCAC | 0.336 |

| Sequence | PBM E-score |
| --- | --- |
| ACCGGACG | -0.0917 |
| GATCGCGC | 0.121 |
| CCTATTCC | -0.139 |
| AACAGCCC | -0.373 |
| CGAATACG | 0.189 |
| AATGATCA | 0.347 |
| ACCGTACG | 0.34 |
| GATGATGC | 0.152 |
| AATGTCAA | -0.00569 |
| ATATCGCC | 0.269 |
| AGGTGACA | 0.362 |
| AGTAGTTG | 0.067 |
| ATCATGAT | 0.416 |
| TATCACGA | 0.366 |
| GGTGACAC | 0.238 |
| ATCACTGA | 0.205 |
| TAGCCCTA | -0.149 |
| ATATGATA | 0.316 |
| AGGTCGAT | 0.132 |
| GTAGGGTA | 0.0591 |
| AGGATCTC | -0.0704 |
| CGGAGAAC | -0.184 |
| CCACGATC | 0.335 |
| CTTGTGGA | -0.249 |
| ATATACCA | 0.173 |

| Sequence | PBM E-score |
| --- | --- |
| GTGATATA | 0.395 |
| AGATGCAT | -0.058 |
| CCTAAATC | 0.154 |
| CGATATGA | 0.161 |
| AGCTACAA | -0.101 |
| GACAATCC | 0.0976 |
| ACAGGGGC | -0.194 |
| ATGCACGC | -0.131 |
| TGACCGAA | 0.0507 |
| AACGTTTA | -0.0328 |
| GAGATACA | 0.146 |
| GTCGTCAC | 0.35 |
| GAATGAGA | 0.0436 |
| CATCGTAA | 0.106 |
| AATAACGG | 0.126 |
| AAGATATA | 0.162 |
| AGATCACT | 0.437 |
| ATGTACGG | 0.241 |
| GACGAAAC | 0.344 |
| AGACGGCT | -0.0258 |
| ATGTCACA | 0.282 |
| ATCATGTA | 0.208 |
| ATGATGAA | 0.306 |
| GAATGATA | 0.397 |
| GATTATTA | 0.0366 |

| Sequence | PBM E-score |
| --- | --- |
| ATCTACGC | 0.0634 |
| AGAATGAT | 0.33 |
| AACCGTCG | 0.298 |
| GTATAAAC | 0.22 |
| ACGATATA | 0.289 |
| AATATCGC | 0.283 |
| CGTGATGC | 0.0552 |
| GAGGTCGC | 0.0116 |
| GATACGGC | 0.199 |
| GTAGTGAA | 0.0467 |
| GAGAGTGC | -0.192 |
| ATATATAC | 0.262 |
| AGAGTGAG | 0.0964 |
| TGATAAAA | 0.337 |
| ATAAACGG | 0.273 |
| ACGATCGG | 0.168 |
| CGCGCCTC | -0.14 |
| AGTGACAG | 0.292 |
| ATGACTGA | -0.0877 |
| CGCTGTCC | 0.108 |
| GACGGGAA | 0.098 |
| CTCCCGGA | -0.117 |
| ACCCGAGT | -0.152 |
| AGGTCACT | 0.304 |
| CTGACAGA | 0.0348 |

| Sequence | PBM E-score |
| --- | --- |
| CACGGCGA | 0.305 |
| CACCTCGC | -0.0945 |
| AGTTTATA | 0.0788 |
| GTGACTAA | 0.327 |
| TGGGATAA | -0.0897 |
| ATTGCGTG | -0.126 |
| AATGACAT | 0.39 |
| AGTATAAA | 0.252 |
| CCGGAGCA | -0.291 |
| GCATGACA | 0.207 |
| GGGTGAAA | 0.0485 |
| ATGCATAC | 0.0289 |
| ATATTAAA | 0.33 |
| CCGCGACA | 0.154 |
| TATCGCGA | 0.34 |
| ATCATTAG | 0.279 |
| CAGTAATC | -0.00799 |
| CCGAACCG | -0.0651 |
| CTATATCA | 0.267 |
| CTAAATCC | 0.0568 |
| CGAGTTAG | 0.148 |
| CTAATTCC | 0.0379 |
| ATCGTGAC | 0.255 |
| GTCATCAC | 0.334 |
| CGGGTTAG | -0.173 |

| Sequence | PBM E-score |
| --- | --- |
| CACTGTCA | 0.234 |
| TCCGTGCA | 0.312 |
| AAACTCTA | -0.144 |
| AGACCTAA | -0.206 |
| CATGCGGC | -0.229 |
| AGTTCGTC | 0.164 |
| ATGACAAG | 0.282 |
| ACGAAAAC | 0.316 |
| AGTATGCA | 0.111 |
| CCGACAGA | -0.00185 |
| CCGTAGAG | 0.102 |
| CTGCACGC | -0.24 |
| GAGGTATC | 0.047 |
| AAACGACA | 0.321 |
| CATGACAG | 0.0583 |
| GGACGAGA | 0.145 |
| GCGCGCGC | 0.197 |
| GGAGCCCC | -0.293 |
| ATTAGTGC | 0.148 |
| TATGGGCA | -0.0697 |
| CCTGACGA | 0.214 |
| AACCCTAA | 0.00952 |
| AAGTCACG | 0.268 |
| AGTTGTGC | -0.108 |
